# Measured values taken from PubChem BioAssay AID2685 (National Center for Advancing Translational Sciences (NCATS), 2010).
# The campaign covered roughly 320,000 compounds. About 2,100 (0.66%) were called active. Not shown: some 53% with an inconclusive outcome. The call rests on the fitted dose curve; in most records, active means well fitted inhibition curve with a large enough effect in the signal ratio, with a control signal flat (not every such curve was filed as active); inconclusive means small, poorly fitted or top-dose-only effect, or effect the other way, or a change in a side signal; inactive means flat fitted curve, though single readings scatter; the % refers to the signal ratio. Many of the other results were omitted from the sample, so actives are more common in it than they were.
# Experiment: qHTS Assay for Lipid Storage Modulators in Drosophila S3 Cells;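 on cell number change: cells counted by Cell Tracker Red CMTPX staining in the red channel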; on lipid storage change, negative = inhibition: on the % scale 0 is the no-effect control and ±100 the full control effect
# Conditions: BODIPY lipid droplet fluorescence, 18-24 h, cells fed with added oleic acid; cell number change: measured here: cell count max response; series mostly up to 46.1 µM; lipid storage change, negative = inhibition: at the top concentration
# In short: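 Drosophila S3 cells loaded with oleic acid (400 uM, as added) and compounds at several concentrations; lipid droplets imaged by 488-nm laser-scanning cytometry, 500–530 nm intensity and object ratio to cell channel. Percent activity normalized to 20 uM Triacsin C.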
# Potency means the concentration at half of the fitted maximal effect.
Structure (SMILES),"lipid storage change, negative = inhibition",cell number change [%],Potency,outcome
C[C@@H](O)C1NC(=O)[C@H](CCCCN)NC(=O)c2cc([N+](=O)[O-])cc(I)c2OCC[C@@H](C(N)=O)NC1=O (some centres not stated),,-6.85,,inactive
CC(NS(=O)(=O)c1ccc(OCC(=O)NCc2cccnc2)cc1)c1ccccc1 (configuration not stated),,-6.31,0.651 µM (active),
CC1CCC(=O)N(CCSc2ccccc2)CC1 (configuration not stated),,,,inactive
COc1ccc(NS(=O)(=O)c2ccc(C(=O)OC(C)C(=O)N3CCOCC3)cc2)cc1 (configuration not stated),-17.5% (inactive),-5.78,,
COc1ccc(S(=O)(=O)NCC2CCCO2)cc1C(=O)O (configuration not stated),-1.07% (inactive),10.7,,
COc1ccc(C2=NN(C(=O)CSc3ncccn3)C(c3ccc(C)cc3)C2)cc1 (configuration not stated),-17% (inactive),-13.1,,
CC(=O)COc1ccc2c(-c3ccccc3)cc(=O)oc2c1C,10.7% (inactive),-1.68,,
COC(=O)C(Cc1ccccc1)NC(=O)CNC(=O)c1sc2ccccc2c1Cl (configuration not stated),,-4.58,1.84 µM (active),
Cc1cc(C)n(-c2nnc(C)n2/N=C/c2ccc(O)cc2)n1,11.6% (inactive),-6.41,,
CCCc1ccc2oc(C(=O)N3CCN(CC(=O)NC(C)C)CC3)c(C)c2c1,,-11.6,4.11 µM (active),
CCCCN(C(=O)c1ccccc1F)c1c(N)n(CCC)c(=O)[nH]c1=O,,28.6,,inactive
CCOc1ccccc1CNC(=O)c1ccc(Sc2ccc(Cl)cc2)c(NC(C)=O)c1,22.8% (inactive),7.67,,
c1ccc(-c2cn3nc(-c4ccccc4)c(-c4ccccc4)nc3n2)cc1,-0.159% (inactive),19.6,,
Cc1cc(N/N=C/c2ccc(O)cc2O)nc(N2CCOCC2)n1,-0.596% (inactive),-4.63,,
O=C(c1ccc(F)cc1)C1CCN(C(=O)NCc2ccccc2)CC1,12.7% (inactive),2.65,,
CCC1(C(=O)OC)NC(c2ccco2)C2C(=O)N(c3ccccc3)C(=O)C21 (configuration not stated),3.55% (inactive),5.03,,
COc1cc(S(=O)(=O)NCc2ccncc2)c(OC)cc1Cl,15.4% (inactive),12.7,,
CCOc1ccccc1NCc1cc(=O)oc2cc(C)c(O)cc12,,-1.8,3.66 µM (active),
CC(C)(C)c1ccc(-n2ncc3c2CCCC3NC(=O)CCCn2cncn2)cc1 (configuration not stated),8.93% (inactive),14.9,,

Structure (SMILES),"lipid storage change, negative = inhibition",cell number change [%],Potency,outcome
CCOCC(=O)N1CCCC(C(=O)OCC)C1 (configuration not stated),,-14.8,18.4 µM (active),
Cc1ccc(S(=O)(=O)NC(=O)Nc2ccc(OC(F)F)cc2)cc1,-3.81% (inactive),7.38,,
CCCCCOc1ccc(/C=C/C(=O)NCCc2nc3ccccc3[nH]2)cc1OC,,-28.6,13 µM (active),
O=C(NNS(=O)(=O)c1ccccc1)c1cnn(-c2ccccc2)c1-n1cccc1,7.45% (inactive),9.3,,
COc1cccc(CNC(=O)c2ccc(C(=O)NCc3cccc(OC)c3)cc2)c1,16.4% (inactive),,,
CCN1CCN(Cc2ccc(NC(=O)c3ccc(C)c(NC(=O)c4ccc5n[nH]nc5c4)c3)cc2C(F)(F)F)CC1,17.7% (inactive),,,
CN(C)CC(C)(C)CNS(=O)(=O)c1ccc(Cl)cc1,1.02% (inactive),27.8,,
CCC(C)NC(=O)C(Cc1ccccc1)NS(=O)(=O)c1ccc2c(c1)CCC(=O)N2 (configuration not stated),,1.42,20.6 µM (active),
CCOC(=O)[C@H]1[C@H]2COc3ccc(Cl)cc3[C@@H]2N2C(=O)c3cc(C)ccc3NC(=O)[C@@]12C,,,1.64 µM (active),
O=C(Cn1cnc2ccccc2c1=O)c1ccccc1,3.76% (inactive),-5.21,,
CCCNc1nc(C)cc(-c2cc(C(=O)NCc3ccccc3)on2)n1,8.29% (inactive),1.8,,
COc1ccc(S(=O)(=O)N2CCOC2CNC(=O)C(=O)NCc2ccncc2)cc1 (configuration not stated),,-15.1,,inactive
CCN(CC)S(=O)(=O)c1cccc2cccnc12,,-17.9,7.31 µM (active),
COc1ccc(N(CC(=O)N2CCN(Cc3ccc4c(c3)OCO4)CC2)S(C)(=O)=O)cc1OC,0.719% (inactive),14.4,,
COc1cc(NC(=O)c2ccco2)c(C(=O)O)cc1OC,9.63% (inactive),5.35,,
Cc1nc(C)n(C(C)CC(=O)O)n1 (configuration not stated),-5.06% (inactive),-20,,
COc1cc(OC)c(NC(=O)CCNS(=O)(=O)c2cc(Br)cnc2N)cc1Cl,,,,inactive
COC(=O)c1ccc(Cl)c(NC(=O)CN2CCOCC2)c1,-3.77% (inactive),-12.2,,
Cc1ccc2c(CN3CCOCC3)cc(=O)oc2c1,8.89% (inactive),3.55,,

Structure (SMILES),"lipid storage change, negative = inhibition",cell number change [%],Potency,outcome
O=C(c1cccc(Cl)c1)N1CCC(N2CCC(C(=O)N3CCOCC3)CC2)CC1,-10.6% (inactive),-7.23,,
COc1ccc(/C=c2/sc3n(c2=O)C(c2ccccc2OC)C2=C(N=3)c3ccccc3CC2)cc1O (configuration not stated),15.6% (inactive),-22.9,,
CC(C)CC(=O)Nc1ccc(C(=O)CN2CCC(C)CC2)cc1,6.1% (inactive),11.5,,
COCCOC(=O)/C(C#N)=C/c1cn(Cc2ccccc2)nc1-c1cccnc1,-14.1% (inactive),-16.4,,
Nc1cc([N+](=O)[O-])ccc1O,,-17.1,9.2 µM (active),
COc1ccc(-c2c(=O)n(OCc3nc4ccccc4[nH]3)c3ccccc3[n+]2[O-])cc1,6.71% (inactive),2.91,,
Cc1cc2c3c(ccc(C)c3n1)N=CN2c1ccccc1,,,,inactive
COc1cc(CO)cc(Br)c1OCc1cccnc1,,-5.87,,inactive
O=C(CCN1C(=O)COc2ccccc21)N1CCN(c2ccccc2)CC1,-3.53% (inactive),0.131,,
CC1Cc2ccccc2N1C(=O)CNCCCN(C)C (configuration not stated),,-0.87,20.6 µM (active),
CNC(=S)NNC(=O)c1ccc(=O)n(Cc2ccc(Cl)cc2Cl)c1,14.6% [at 9.22 µM] (inactive),-1.09,,
COc1cccc(/C=C2\SC(=S)N(c3cccnc3)C2=O)c1OC,8.18% (inactive),12.9,,
COc1cccc(CNC(=O)Cn2c(=O)n(CCC(=O)N3CCCCC3)c(=O)c3sccc32)c1,,-6.85,4.11 µM (active),
CCN(CC)S(=O)(=O)c1cc(C(=O)Nc2cccnc2Cl)ccc1Cl,,,,inactive
COc1cc(CN(C(=S)NCC(=O)NC2CC2)C2CCCC2)cc(OC)c1OC,-7.95% (inactive),4.91,,
COc1ccc(C2CC3(CC(C)(C)NC(=S)N3)Oc3cc(O)cc(C)c32)cc1 (configuration not stated),22% (inactive),-1.84,,
CCc1ccc(NC(=O)Cn2c(=O)n(CCC(=O)NC3CCN(Cc4ccccc4)CC3)c(=O)c3ccccc32)cc1,,3.79,,inactive
CC(=O)Nc1ccc(S(=O)(=O)NCCC(=O)NCCOc2ccccc2)cc1,1.4% (inactive),-2.82,,
COC(=O)[C@H](CC(C)C)NC(=O)N1CCCCC1C (some centres not stated),-12.3% (inactive),-11.4,,
